# Results filed as inconclusive are left out. Where a call stands in place of a potency, no number is given. Calls of active or inactive are those of the source. Calls follow the shape of the dose curve; as a rule, active = well fitted inhibition curve with a large enough effect; inconclusive = small, poorly fitted or top-dose-only effect; inactive = no such curve, though single readings can be large or run the other way.
# Biological target: Muscarinic acetylcholine receptor M1 (Rattus norvegicus) (UniProt P08482)
# Sequence (P08482 whole entry, looked up): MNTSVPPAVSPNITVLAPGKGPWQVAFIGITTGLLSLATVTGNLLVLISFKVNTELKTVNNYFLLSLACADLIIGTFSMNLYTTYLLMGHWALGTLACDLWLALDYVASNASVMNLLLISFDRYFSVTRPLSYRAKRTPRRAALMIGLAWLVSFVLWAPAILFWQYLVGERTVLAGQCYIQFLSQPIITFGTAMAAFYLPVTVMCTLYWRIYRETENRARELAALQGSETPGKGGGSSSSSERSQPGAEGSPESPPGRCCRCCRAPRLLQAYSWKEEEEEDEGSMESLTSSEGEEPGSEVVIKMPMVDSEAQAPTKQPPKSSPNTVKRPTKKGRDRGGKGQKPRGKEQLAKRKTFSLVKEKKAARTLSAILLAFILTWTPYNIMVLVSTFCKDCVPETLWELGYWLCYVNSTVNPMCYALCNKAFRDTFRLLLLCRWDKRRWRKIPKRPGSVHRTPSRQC
# Test: qHTS Assay for Antagonists of Acetylcholine Muscarinic M1 Receptor: Kinetic Measurement of Intracellular Calcium Response (AID 943); also: nearly all actives have a fitted effect of over 75% in size
# Settings: M1-expressing cells, kinetic intracellular calcium fluorescence; series mostly up to 35.3 µM
# Source text: NIH Molecular Libraries Screening Centers Network [MLSCN]
# NIH Chemical Genomics Center [NCGC]
# Acetylcholine muscarinic M1 receptor is a G-protein coupled receptor (GPCR) coupling to the Gq G protein. It is mainly expressed in brain and functionally related to the learning and memory processes. The agonists of this receptor have the potential for the treatment of Alzheimer's disease and cognitive impairments associated with Schizophrenia. Upon an activation of the M1 receptor, phosholipase C (PLC) is activated to produce inositol 1,4,5-trisphosphate (IP3) and diacyl glycerol (DAG) resulting in increase of intracellular free Ca2+ and activation of protein kinase C (PKC). The increase of intracellular calcium can be measured by the fluorescent calcium dyes, Fluo-3 and Fluo-4, using a fluorescence kinetic plate reader.
# We have obtained a M1-CHO cell line transfected with rat acetylcholine M1 receptor and optimized a calcium assay with this cell line for compound screening as a counter-screen assay for other Gq-coupled GPCRs.
# NCGC Assay Protocol Summary:
# The CHO-M1 (CHO-M1) cell line transfected with the rat acetylcholine muscarinic M1 receptor was obtained from ATCC. The cells were maintained in call culture flasks with F12 Kaighn's media (Invitrogen) supplemented with 10 % FBS, 100 units/ml penicillin, 100 ug/ml streptomycin and 250 ug/ml geneticin (Invitrogen) at 37C, 5 % CO2 in a humidified atmosphere. At 90-95 % confluence, the cells were then detached in 15 ml […] % trypsin by 3 minutes incubation at 37C and centrifuged at 1000 RPM to remove the trypsin solution. The resulting cell pellet was resuspended in the cell freezing media containing 10 % DMSO (Invitrogen) at a density of 4 x 10^7 cells/ml. The aliquots of cells at 0.5 - 1 ml per vial were frozen down slowly at 1 degree C/min using a Cryo 1 degree C freezing container in the presence of isopropanol (Nalgene Nunc, Rochster, NY) overnight in a -80C freezer. The frozen cells were then transferred to liquid nitrogen for the storage up to one year.
# The resuspended frozen cells were plated at 3 ul/well with 2000 cells in the black, tissue culture treated, clear bottom 1536-well plates. After overnight incubation at 37C, 5% CO2, 2.5 ul/well no-wash calcium dye (containing Fluo-4, BD Biosciences) were loaded and incubated at 37C, 5 % CO2 for 1 hour followed by a 10 min incubation with 20 nl compound in DMSO solution. The assay plates were then placed onto the kinetic fluorescence plate reader (FDSS-7000, Hamamatsu) for a measurement of the kinetic changes in intracellular free calcium. The basal fluorescence signal was measured for 6 times at 1 Hz followed by an addition of 1 ul of carbachol and continued 4 min measurement. The results were calculated as the maximal signal (peak) divided by the minimal signal (basal).
# 1536-well assay protocol:
# (1) 3 ul/well containing 2000 M1-CHO cells in 1536 tissue culture treated black/clear bottom plate
# (3) Add 1ul/well calcium dye (from no-wash calcium dye kit, BD Biosciences) containing […]
# (4) Incubate 1 hour at 37C with 5% CO2
# (5) Add 20 nl compound diluted in DMSO
# (6) Incubate 10 minutes at the room temp
# (7) Place the plate in FDSS-7000 instrument (Ex = 480 nm and […])
# #- read the assay plate 6 times at 1 Hz for basal signal
# #- add 1 ul/well EC80 carbachol (100 nM final)
# #- continuously read the assay plate for 4 min at 1 Hz
# Keywords: acetylcholine muscarinic M1 receptor, calcium kinetic assay, Fluo-4, high throughput screening, MLSMR, MLSCN, NIH Roadmap, qHTS and NCGC
row,SMILES,Potency
1,N[C@H](CCC(=O)N[C@H](CSN=O)C(=O)NCC(=O)O)C(=O)O,inactive
2,N[C@H](Cc1ccc(Cl)cc1)C(=O)O,inactive
3,CC(N)=NCCC[C@H](N)C(=O)O,inactive
4,Nc1c(S(=O)(=O)O)cc(Nc2ccc(Nc3nc(Cl)nc(Nc4ccc(S(=O)(=O)O)cc4)n3)c(S(=O)(=O)O)c2)c2c1C(=O)c1ccccc1C2=O,inactive
5,C=C[C@H](N)CCC(=O)O,inactive
6,CC#CCOC(=O)c1c(C)nc2sc3c(c2c1N)CC[C@@H](O)C3,5.01 µM (active)
7,NCCNS(=O)(=O)c1cccc2cnccc12,inactive
8,COc1cc2c(cc1C(F)(F)F)N(C(=O)Nc1cc(F)cc(-c3cccnc3)c1)CC2,inactive
9,N#C/C(=C\c1ccc(O)c(O)c1)C(=O)Nc1ccccc1,inactive
10,S=C(Nc1ccccc1)Nc1nccs1,inactive
11,CSc1ccc2c(c1)[C@H](N1CCN(C)CC1)Cc1ccccc1S2,2.24 µM (active)
12,N[C@]1(C(=O)O)CCc2cc(C(=O)O)ccc21,inactive
13,Fc1cccc(/C=N\N=C/c2cccc(F)c2)c1,inactive
14,CCCCCCCCCCCCCCCC(=O)O[C@H](CC(=O)O)C[N+](C)(C)C,5.62 µM (active)
15,COC(=O)c1c(-c2cc(OC)c(OC)c(OC)c2)c2ccnc(OCc3ncccn3)c2c(=O)n1Cc1ccnc(C)c1,inactive
16,CC(N)=NCCCC[C@H](N)C(=O)O,inactive
17,COC(=O)C1=C(C)NC(C)=C([N+](=O)[O-])[C@H]1c1ccccc1C(F)(F)F,inactive
18,C[C@]12CC3CC(N)(C1)C[C@@](C)(C3)C2,inactive
19,COc1cccc(OC)c1OCCNC[C@@H]1COc2ccccc2O1,10 µM (active)
20,NS(=O)(=O)c1cc2c(cc1Cl)N[C@@H]([C@@H]1C[C@@H]3C=C[C@H]1C3)NS2(=O)=O,inactive

row,SMILES,Potency
1,CN1CCN(CCC=C2c3ccccc3Sc3ccc(S(=O)(=O)N(C)C)cc32)CC1,14.1 µM (active)
2,CC(=O)N[C@@H](C(=O)O)C(C)(C)SN=O,inactive
3,C[C@@H]([C@H](O)c1ccc(O)cc1)N1CCC(Cc2ccccc2)CC1,12.6 µM (active)
4,C[C@H](N=C(NC#N)Nc1ccncc1)C(C)(C)C,inactive
5,O=C1N=C(O)CN1/N=C\c1ccc(-c2ccc([N+](=O)[O-])cc2)o1,inactive
6,C[N+](C)(C)CCC(=O)c1cccc2ccccc12,inactive
7,O=C(O)[C@H]1CN(CCCP(=O)(O)O)CCN1,inactive
8,Cn1cnc2c(NC3CCCC3)ncnc21,inactive
9,C[C@@](N)(C(=O)O)c1ccc(C(=O)O)cc1,inactive
10,CCCCCCCCCCCCC/C=C\[C@@H](O)[C@@H](N)CO,inactive
11,C[C@@H](/C=C\c1cccc(Oc2ccc(F)cc2)c1)N(O)C(N)=O,inactive
12,CCCn1c(=O)c2[nH]c(-c3ccc(OCC(=O)Nc4ccc(C#N)cc4)cc3)nc2n(CCC)c1=O,inactive
13,O=C(O)[C@H]1CCCNC1,inactive
14,CNCC[C@H](Oc1ccccc1OC)c1ccccc1,14.1 µM (active)
15,Cc1ccc(/C(=C/CN2CCCC2)c2ccccn2)cc1,1.26 µM (active)
16,C[C@@H]1CNCCN1S(=O)(=O)c1cccc2cnccc12,inactive
17,COc1ccccc1NC(=O)Nc1nc(-c2cccnc2)nc2ccccc12,inactive
18,NC[C@](O)(CS(=O)(=O)O)c1ccc(Cl)cc1,inactive
19,N#CC(=C(/N)Sc1ccccc1N)/C(C#N)=C(/N)Sc1ccccc1N,inactive
